In the library only some 12% were active in any assay of this set; here they are far more common.
BAZ2B block: BAZ2B (human) inhibition; Q9UIF8; AlphaScreen BAZ2B-H3K14Ac peptide displacement; Potency, µM (highest dose often 114 µM), usual class: inhibitors; 360,000 tested, 4.4% active; AID 504333; note: nearly all actives have a fitted effect of over 60% in size
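Complex of BAZ2B and biotin-H3K14Ac (50 nM apiece) forms over 30 min at RT, then faces library compounds up to 110 uM for another 30 min; AlphaScreen beads added, 20 min dark incubation, luminescence read.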
Sfp PPTase inh: blocks B. subtilis Sfp PPTase activity. 310,000 tested, 3.5% active. AID 1490. Potency, µM, most hits filed as inhibitors. Biochemical Sfp PPTase activity, qHTS. Q9F4F7;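 note: the enzyme is Sfp with the accession as filed and its product quenches rhodamine fluorescence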
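Compounds were incubated with enzyme (final 15 nM) for 15 min at room temperature before substrate addition started the reaction. Fluorescence at 525 nm excitation, 598 nm emission was recorded immediately and after 30 minutes.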
TDP1 inh: TDP1 (human) enzyme inhibition. recombinant TDP1, AlphaScreen DNA substrate cleavage. AID 485290. Potency, µM (top dose mostly 130 µM), hits mostly inhibitors. 350,000 tested, 0.28% active; note: nearly all actives have a fitted effect of over 40% in size
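Steps: enzyme plus compound, 15 min RT; add biotin/phosphotyrosine-FITC oligonucleotide (15 nM final), react 5 min; add donor/acceptor beads (10 ug/ml final), 10 min; read AlphaScreen. Tdp1 at 1 nM final.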
JMJD2A Tudor: JMJD2A Tudor domain (human) inhibition | O75164 | 390,000 tested, 4.4% active | Potency, µM (series often up to 114 µM), most hits filed as inhibitors | AlphaScreen JMJD2A-Tudor / H3K4me3 peptide binding; note: nearly all actives have a fitted effect of over 50% in size
G9a inh: blocks human histone lysine methyltransferase G9a. Q96KQ7. G9a H3K9 monomethylation, AlphaScreen, 2 h. 350,000 tested, 8.8% active. Potency, µM (titrated, usually from 102 µM), most hits filed as inhibitors; note: nearly all actives have a fitted effect of over 75% in size
Target sequence (Q96KQ7 913-1193 limits assumed): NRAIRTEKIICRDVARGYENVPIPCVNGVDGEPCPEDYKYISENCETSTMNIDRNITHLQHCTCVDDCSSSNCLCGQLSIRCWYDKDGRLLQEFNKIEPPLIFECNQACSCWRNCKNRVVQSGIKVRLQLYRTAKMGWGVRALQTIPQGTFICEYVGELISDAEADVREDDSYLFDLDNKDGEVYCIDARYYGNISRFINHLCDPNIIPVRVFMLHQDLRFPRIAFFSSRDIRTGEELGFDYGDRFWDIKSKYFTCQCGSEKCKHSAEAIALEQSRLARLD
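Methyltransferase reactions run at room temperature for 2 h (20 nM enzyme, 500 nM biotin-H3K9 peptide, 20 uM SAM) after a 15 min compound preincubation; product detected by AlphaScreen beads and anti-H3K9me1 antibody.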
HP1b chromo inh: HP1-beta chromodomain-methylated histone interaction inhibition. Potency, µM (highest dose often 114 µM), actives largely listed as inhibitors. 390,000 tested, 0.56% active. AlphaScreen HP1-beta / biotin-H3K9me3 peptide binding. AID 540317; note: nearly all actives have a fitted effect of over 70% in size
Target sequence (P83916 whole entry, looked up): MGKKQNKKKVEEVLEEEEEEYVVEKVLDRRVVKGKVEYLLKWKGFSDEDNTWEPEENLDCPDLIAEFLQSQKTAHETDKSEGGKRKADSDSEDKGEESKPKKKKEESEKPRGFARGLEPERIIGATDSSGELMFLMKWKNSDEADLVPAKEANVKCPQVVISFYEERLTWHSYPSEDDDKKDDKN
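AlphaScreen: HP1-beta (50 nM) preformed 30 min with biotin-H3(1-18)K9me3 peptide (50 nM) in PBS pH 7.4, 0.01% Tween-20. Compound added for 30 min at RT, then streptavidin donor/nickel chelate acceptor beads (10 ug/mL) for 30 min.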
Of the large screens only hits and unclear results are named; the others gave an inactive call. Calls come from the whole dose curve; as a rule, active = well fitted curve in the direction sought with a large enough effect; inconclusive = small, poorly fitted or top-dose-only effect, or another doubt; inactive = no such curve, though single readings can be large; an effect the other way counts as inactive or inconclusive.

CC(C)(C)C1c2[nH]c3ccccc3c2CCN1CCCn1cccn1 (centres undefined)	none (no result: TDP1 inh)
CCOC(=O)CCc1n[nH]c(=O)[nH]c1=O	none
COc1cccc(CNC(=O)CC2C(=O)NCCN2CCCc2ccccc2)c1 (centres undefined)	G9a inh 50.1µM
N#Cc1cccc(-c2ccc3ncnc(NCc4ccccc4)c3c2)c1	none (no result: BAZ2B block, TDP1 inh, JMJD2A Tudor, HP1b chromo inh)
COc1ccc(N2CCN(CC(=O)Nc3ccc(C)cc3)CC2)cc1	BAZ2B block inconclusive (no result: TDP1 inh, G9a inh)
COc1ccc(C(CNC(=O)CSc2ccccc2C)N(C)C)cc1 (centres undefined)	none
CN1C(=O)NC(c2ccccc2)C2=C1CN(c1cccc(C(F)(F)F)c1)C2=O (centres undefined)	G9a inh 50.1µM
Oc1cccc(/C=N/Nc2cccc3cccnc23)c1	BAZ2B block inconclusive, Sfp PPTase inh 44.7µM, JMJD2A Tudor inconclusive, G9a inh 35.5µM, HP1b chromo inh inconclusive
Cc1ccc(N2CCn3c2nc2c3c(=O)n(Cc3cccc(Cl)c3)c(=O)n2C)cc1C	none (no result: Sfp PPTase inh)
c1ccc2c3c([nH]c2c1)-c1[nH]ncc1CC3	BAZ2B block inconclusive, JMJD2A Tudor inconclusive, G9a inh 35µM
Cc1c(S(=O)(=O)N2CCc3ccccc3C2)c(=O)n(C)c(=O)n1C	G9a inh 50.1µM
CC(=O)/C(C#N)=C1\NC(=O)C(Cc2ccc(C)c(Cl)c2)S1 (centres undefined)	G9a inh inconclusive
O=C1c2ccccc2C(=O)N1CCc1nc2ccccc2c(=O)n1Cc1ccco1	Sfp PPTase inh 50µM
CCOC(=O)C1=C(C)N=C2c3ccccc3C(=O)C2C1c1ccc(Cl)cc1 (centres undefined)	BAZ2B block 13µM, JMJD2A Tudor 40µM, G9a inh 40µM, HP1b chromo inh inconclusive
CCc1ccc(C2Sc3ccccc3NC3=C2C(=O)c2ccccc23)cc1 (centres undefined)	JMJD2A Tudor 25.1µM, G9a inh 10µM, HP1b chromo inh inconclusive (no result: BAZ2B block, Sfp PPTase inh)
Fc1cccc(Nc2nc(N3CCOCC3)nc(N3CCOCC3)n2)c1	none (no result: TDP1 inh)
CC1=NN(C(N)=S)C(=O)C1N=Nc1ccc([N+](=O)[O-])cc1 (centres undefined)	JMJD2A Tudor inconclusive, G9a inh 79µM, HP1b chromo inh inconclusive (no result: TDP1 inh)
CC1(C)SC2C(NC(=O)Cc3ccccc3)C(=O)N2C1C(=O)O (centres undefined)	none (no result: BAZ2B block, JMJD2A Tudor, HP1b chromo inh)
Cc1cc(=O)n2nc(N3CCCC(C(=O)NCCc4ccc(Cl)cc4)C3)sc2n1 (centres undefined)	none
O=C1CCC[C@@H]2C[C@@]3(C[C@@H]4CCN1[C@H]24)Nc1cc(Cl)c(Cl)cc1NC3=NCc1ccccc1	JMJD2A Tudor inconclusive (no result: BAZ2B block, Sfp PPTase inh, TDP1 inh, G9a inh)
O=C(Nc1nccs1)c1ccc[nH]c1=O	none (no result: TDP1 inh)
COc1cccc(CN2CCNC(=O)C2CC(=O)NCCc2nc(C)c(C)s2)c1OC (centres undefined)	Sfp PPTase inh 45µM
CC(NC(=O)COc1ccccc1F)C1CC2CCC1C2 (centres undefined)	none
COC(=O)c1ccccc1NC(=O)COC(=O)c1ccco1	BAZ2B block 50µM, JMJD2A Tudor inconclusive
Cc1ccc(N(CCC(=O)O)S(=O)(=O)c2ccc(C)cc2)cc1	none
CC1(C)S[C@@H]2[C@H](NC(=O)[C@@H](NC(=O)N3CCNC3=O)c3ccccc3)C(=O)N2[C@H]1C(=O)O	none (no result: BAZ2B block, JMJD2A Tudor, HP1b chromo inh)
O=C(NC1CCCCC1)c1cc(Nc2cccc(C(F)(F)F)c2)nc2ccccc12	none (no result: Sfp PPTase inh)
Cc1ccc2nc(NC(=O)CSc3ncc(C(=O)Nc4ccc(F)cc4)c(=O)n3C)sc2c1	none (no result: Sfp PPTase inh)
Clc1ccc(CNc2ccc(N3CCN(Cc4ccccc4)CC3)cc2)cc1	BAZ2B block 5.62µM, JMJD2A Tudor 11.2µM, G9a inh 10µM, HP1b chromo inh 17.8µM
COc1cc(C(c2nnnn2C(C)(C)C)N2CCN(c3nc4ccccc4s3)CC2)ccc1O (centres undefined)	BAZ2B block inconclusive, Sfp PPTase inh 25µM, JMJD2A Tudor inconclusive, G9a inh 2.2µM, HP1b chromo inh inconclusive

Assay outcomes: PubChem BioAssay, National Center for Advancing Translational Sciences (NCATS)
